# Only some compounds are listed: those with a hit (about 6.8% of all), similar ones and a draw of the others.
# KB-V1 MDR tox = kills drug-selected multidrug resistant KB-V1 cells; KB-V1 MDR cells viability, CellTiter-Glo, 72 h; 400,000 tested, 3.4% active; AID 1347076; Potency, µM (highest dose often 46.1 µM), hits mostly cytotoxic; note: % is set by controls: 0 for no effect and ±100 for the full control effect; nearly all actives have a fitted effect of over 60% in size
#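 Potencies derive from concentration-effect curves fitted to normalized luminescence (CellTiter-Glo) of KB-V1 cells treated for 72 h at 37 degrees C in phenol-red-free DMEM containing 10% FBS.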
# KB-3-1 cytotox = kills parental KB-3-1 adenocarcinoma cells. KB-3-1 viability, CellTiter-Glo ATP luminescence, 72 h. 400,000 tested, 1.4% active. Potency, µM (doses to about 46.1 µM), hits mostly cytotoxic. AID 1347075; note: % is set by controls: 0 for no effect and ±100 for the full control effect; nearly all actives have a fitted effect of over 60% in size
#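 Luminescent ATP read-out (CellTiter-Glo) measures survival of drug-naive KB-3-1 cells after 72 h compound exposure at 37 °C. Titration series was screened from lowest to highest concentration, with DMSO vehicle plates as background controls.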
# SW480 rerep = DNA re-replication induction in SW480 cells. 340,000 tested, 1.8% active. SW480 DNA re-replication, Hoechst DNA content imaging, 48 h. Potency, µM (titrated, usually from 46.1 µM), for inactives: at the highest dose re-replication activation, hits mostly activators; note: % of control where 0% means no effect; nearly all actives have a fitted effect of over 55% in size
#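 Image-based DNA-content assay: after two days of treatment, nuclei were labelled with the DNA dye Hoechst and imaged, and hits were compounds raising the count of nuclei showing high fluorescence intensity.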
# MCF10A rereplic = induces DNA re-replication in MCF 10a normal breast cells | MCF 10A DNA re-replication, Hoechst nuclear intensity, 48 h | Potency, µM (series often up to 46.1 µM), inactives show top-dose activity, positive = re-replication, usual class: activators | 350,000 tested, 2.9% active | AID 624296; note: % of control where 0% means no effect; nearly all actives have a fitted effect of over 50% in size
# PINK1 modulator = modulators of PINK1 expression. AID 624263. 410,000 tested, 0.2% active. PINK1 immunofluorescence, high-content cytometry, 24 h. Potency, µM (series often up to 76.6 µM), without a hit: at the top dose activation (PINK1 increase), actives largely listed as activators; active = well fitted activation curve with a large enough effect; inconclusive = small, poorly fitted or top-dose-only effect; cell line not stated here; note: % of control where 0% means no effect; nearly all actives have a fitted effect of over 65% in size
#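 Fluorescence from anti-PINK1 antibody, together with nuclear and cell stains, was scanned on a laser-scanning cytometer. Before staining, stable-line cells were incubated 24 hours with compounds at 5 concentrations; primary antibody 12 h at 10 degrees C.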
# TSG101-PTAP inh = blocks PTAP/TSG101 interaction to inhibit HIV-1 budding | Fluorescence polarization, FITC-PTAP peptide / Tsg101 binding | Potency, µM (top dose mostly 115 µM), without a hit: top-dose activity change, negative = inhibition, actives largely listed as inhibitors | 340,000 tested, under 10 active; active = well fitted inhibition curve with a large enough effect in the main read-out, with a control signal flat, not every such curve was filed as active; inconclusive = small, poorly fitted or top-dose-only effect, or effect the other way, or a change in a side signal; inactive = no such curve, though single readings can be large or run the other way; note: % of control where 0% means no effect
# Target sequence (Q99816 whole entry, looked up): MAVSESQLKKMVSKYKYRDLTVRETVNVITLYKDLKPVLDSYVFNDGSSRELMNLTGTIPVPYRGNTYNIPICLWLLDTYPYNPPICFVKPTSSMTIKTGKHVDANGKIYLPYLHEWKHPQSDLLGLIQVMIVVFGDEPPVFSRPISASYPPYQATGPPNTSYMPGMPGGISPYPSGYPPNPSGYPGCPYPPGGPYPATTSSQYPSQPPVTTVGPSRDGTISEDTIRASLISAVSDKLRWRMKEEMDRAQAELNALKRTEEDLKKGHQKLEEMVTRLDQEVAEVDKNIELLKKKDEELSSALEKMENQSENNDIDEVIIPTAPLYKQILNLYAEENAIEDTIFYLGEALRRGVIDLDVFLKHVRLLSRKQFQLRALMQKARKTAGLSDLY
#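 Fluorescence polarization binding of Tsg101 binding domain (10 uM final) to FITC-labeled PTAP peptide (50 nM final) in HEPES pH 7.5 buffer with NaCl, Tween 20, EDTA, TCEP. Compounds added before peptide; binding 20 min at RT.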
# Starred values were filed as active, the others as inactive; i = inactive; u = inconclusive; x = no result given; [ ] = dose if it differs, or a comment. Unless noted, calls come from the whole dose curve; as a rule, active = well fitted curve in the direction sought with a large enough effect; inconclusive = small, poorly fitted or top-dose-only effect, or another doubt; inactive = no such curve, though single readings can be large; an effect the other way counts as inactive or inconclusive. Potency is the fitted concentration of half-maximal effect.
SMILES,KB-V1 MDR tox,KB-3-1 cytotox,SW480 rerep,MCF10A rereplic,PINK1 modulator,TSG101-PTAP inh
CCN(CC(=O)Nc1ccccc1OC)C(=O)COc1ccc(C#N)cc1,i,i,-93%,4%,-2%,-7%
N=C1/C(=C/c2cccn2Cc2ccc(F)cc2)C(=O)N=C2SC=CN12,i,i,6%,4.6µM*,4%,0%
O=C(C1CCCC1)N1CCC(CO)(Cc2ccccc2Cl)CC1,u,i,-2%,0%,0%,-3%
COc1ccc(C(=O)C=Cc2ccc3c(c2)OCO3)cc1OC,u,u,x,x,-1%,x
COCCN(Cc1cc2cc3c(cc2nc1Cl)OCO3)C(=O)Nc1ccc(OC)cc1,u,u,-1%,3%,2%,-1%
Cc1cnc(-n2ncc(C(=O)N(C)CC3COCCO3)c2C2CC2)nc1-c1cccs1 (centres undefined),x,x,x,x,0%,x
N=c1oc2cc(O)ccc2cc1C(=O)Nc1ccc(F)cc1,i,u,8.2µM*,9.2µM*,14µM*,2%
COc1ccc(C2C(=O)N(C3CCCCCC3)CC(=O)N2Cc2ccc(C)cc2)cc1 (centres undefined),x,x,x,x,2%,x
Cc1ccc([N+](=O)[O-])cc1NC(=O)CCc1ccccc1,i,i,3%,0%,1%,1%
NC(=O)C1CCN(C(=O)COc2ccc(S(=O)(=O)NCc3ccccc3)cc2Cl)CC1,i,i,-1%,3%,0%,2%
COc1ccc(OC)c(Nc2nnc(C)c(=O)[nH]2)c1,i,i,0%,-17%,0%,-6%
COc1ccc(C2=[N+](C)CCn3cccc32)c(OC)c1,i,u,0.52µM*,u,0%,-3%
CN(C)/C=C/C(=O)c1ccc(F)cc1,i,i,-13%,18µM*,-6%[38.3 µM],-6%
COc1ccc(C(=O)N=c2nc(-c3ccccc3)n(-c3ccccc3)s2)cc1,i,i,x,x,1%,x
Brc1ccc(CSc2nnc(-c3ccccn3)n2Cc2ccco2)cc1,7.3µM*,i,u,u,10%[38.3 µM],x
COc1ccc(/C=C/c2cc(O)cc(OC3OC(CO)C(O)C(O)C3O)c2)cc1 (centres undefined),i,i,0.18µM*,-4%,0%,0%
COc1cccc(CNC(=O)C2CCN(S(=O)(=O)c3ccc(F)cc3)CC2)c1,23µM*,i,-4%,1%,0%,-6%
COc1ccccc1-c1cc(=O)c2c(O)ccc([N+](=O)[O-])c2o1,4.6µM*,21µM*,2%,-8%,1%,-1%
CC(C)c1cnc2c(c1SCC(=O)NCc1ccccc1)c(=O)n(C)c(=O)n2C,x,x,x,x,0%,x
Cc1ccc(CNC(=O)CN(C)S(=O)(=O)c2ccc3c(c2)c(=O)n(C)c(=O)n3C)cc1,i,i,x,x,0%,x
O=[N+]([O-])c1ccc(OCc2cnc(Cl)s2)c([N+](=O)[O-])c1,1.2µM*,6.5µM*,-103%,u,0%,3%
COc1ccc(C2CC(c3ccncc3)=NN2c2ccc(S(N)(=O)=O)cc2)cc1 (centres undefined),i,i,18µM*,2.9µM*,1%,u
COc1ccc(C(=O)N(Cc2ccco2)Cc2cccs2)c(O)c1,i,i,-3%,5%,-2%,-8%
O=S(=O)(c1ccccc1Cl)N1CCCC(c2nc(-c3cccnc3)no2)C1 (centres undefined),7.3µM*,i,-4%,-3%,1%[38.3 µM],x
O=C(Nc1ccc(Cl)cn1)C1CCCN(c2ncnc3c2nc2n3CCCCC2)C1 (centres undefined),u,i,26µM*,2%,0%,-8%
SMILES,KB-V1 MDR tox,KB-3-1 cytotox,SW480 rerep,MCF10A rereplic,PINK1 modulator,TSG101-PTAP inh
O=C1CSC(=S)N1c1cccnc1,i,i,u,u,3%[38.3 µM],2%
CCCCn1c(-c2cccc(Br)c2)nc2cc3[nH]c(=O)c(C(C)C)nc3cc21,i,u,u,18µM*,0%,-2%
CCOC(=O)C1=C(C)OC(N)=C(C#N)C1c1ccsc1 (centres undefined),i,i,-1%,14%,3%[38.3 µM],-4%
Nc1ccc(C(=O)N/N=C2\CCCc3c2[nH]c2ccccc32)cc1,i,u,6%,13%,-3%,-11%
O=C(CSc1nc2ccccc2s1)N1N=C(c2cccs2)CC1c1ccc(F)cc1 (centres undefined),u,i,0%,16µM*,-2%,-1%
CCN1CCN(c2ccc(S(=O)(=O)N3CCCCC3)cc2NC(=O)COc2ccccc2)CC1,i,i,10%,10%,-1%,-4%
Clc1ccc(CSc2nc3ccncc3[nH]2)cc1,i,u,-23%,-12%,1%,-3%
CCc1cnc2c(c1SCC(=O)c1ccc(OC)cc1)c(=O)n(C)c(=O)n2C,i,i,x,x,1%,x
Cc1ccc(/C=N/N=C/c2ccc(C)s2)s1,u,i,-2%,-3%,14%,0%
COc1ccc(CC2(CO)CCN(CC3=Cc4cc(Cl)ccc4OC3)CC2)cc1,i,u,u,23µM*,-3%,0%
